The sample as a whole holds a higher share of hits than the screen did.
Pf Dd2 growth – inhibitors of Plasmodium falciparum Dd2 growth; P. falciparum Dd2 growth, SYBR Green, 72 h; Potency, µM (top dose mostly 28.9 µM), without a hit: top-dose activity, negative = inhibition, usual class: inhibitors; hit rate 4.3% among 120,000; active = well fitted inhibition curve with a large enough effect;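 also: plate controls were DMSO vehicle for no effect and reference drug for full effect; nearly all actives have a fitted effect of over 65% in size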
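Infected erythrocytes (Dd2, 0.3% parasitemia, 2.5% hematocrit final) are added to compound in RPMI-1640/Albumax II medium, grown 72 h at 37C in low oxygen, then lysed with saponin/Triton-X containing SYBR Green and read by fluorescence.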
* = called active by the depositor; i = inactive; [ ] = another dose, or the depositor's remark. Potency is read from the fitted curve at half-maximal effect.

SMILES	Pf Dd2 growth
Clc1ccccc1CNC1(Cc2cc(-c3ccccc3)on2)COC1	8%[44.1 µM]
O=C(c1cnco1)N(CC1CCN(Cc2ccccc2F)CC1)CC1CCCO1 (configuration not stated)	-14%
COc1ccc(Nc2c3c(nc4nncn24)CCC3)cc1OC	i
COc1ccc(CCNC(=O)c2ccc3c(c2)N(Cc2cccc(C)c2)C(=O)c2ccccc2S3(=O)=O)cc1OC	i
CCOc1ccc(C(=O)N2CCC([C@@H]3CNC[C@H]3CO)CC2)cc1OCC	-8%
N#Cc1cc2n(n1)CCCN(C(=O)CC(c1ccccc1)c1ccco1)C2 (configuration not stated)	-18%
CCc1ccc(CNC(=O)c2ccc3c(c2)c(C)c(C)n3Cc2ccccc2)cc1	24%
O=C(Nc1ccccc1)c1ccc(Cn2ccn3nc4c(c3c2=O)CCCC4)cc1	-15%
CCOc1ccc(NC(=O)c2cnn3c2NC(c2cccc(OC)c2)=CC3c2ccccc2)cc1 (configuration not stated)	1.4µM*
Cc1nc2cccnc2n1CC1CCCN(C(=O)Nc2cccc(C(F)(F)F)c2)C1 (configuration not stated)	11µM*
CC(=O)N1Cc2ccccc2OC2(CCN(C(=O)c3cccc4[nH]ccc34)CC2)C1	-14%
CC(=O)Nc1ccc(CNC[C@H]2Cn3c(-c4ccc(F)cc4)cnc3CO2)cc1	-41%[44.1 µM]
CC(C)N1CCOC[C@H]1c1ncc(-c2ccc(OC(F)(F)F)cc2)[nH]1	-5%[44.1 µM]
Cc1ccc(CN2CCC[C@H]2c2nc(-c3ccc(OC4CCCCC4)nc3)no2)cc1	-13%[44.1 µM]
CN(Cc1ccccc1-n1cccn1)C(=O)C1CC(=O)N(C2CCCC2)C1 (configuration not stated)	0%
CCOC(=O)c1c(C)[nH]c(C)c1S(=O)(=O)N1CCC(C(=O)N2CCN(c3cc(C)ccc3C)CC2)CC1	68%
CCN(CC)C(=O)C1=C(C)Nc2nc3ccccc3n2C1c1ccc(Cl)cc1 (configuration not stated)	-10%
COc1ccc(Cn2c(C(C)n3cccn3)n[nH]c2=O)cc1 (configuration not stated)	-5%
CCCNC(=O)N1CCC(N2CC(OCC3CC3)C23CCCCC3)CC1 (configuration not stated)	8.9µM*
CCn1cc(CNCc2ccc(OCC(O)CN3CCSCC3)c(OC)c2)cn1 (configuration not stated)	-4%
CC(C)NC(=O)N1CCC2(CC1)CC(N(C)Cc1ccccc1)CCO2 (configuration not stated)	-23%
CS(=O)(=O)N1CC2(CCCN2Cc2ccc(Cl)cc2)Cc2ccccc21 (configuration not stated)	-20%
CCOc1ccccc1NC(=O)c1nn(-c2ccc(OC)cc2)c(=O)c2c1c1ccccc1n2C	i
CCOC(=O)c1ccccc1NC(=O)c1cnn(-c2ccc(OC)cc2)c1C1CCN(C(=O)OC(C)(C)C)CC1	59%
CC(=O)N1CCN(c2nc3c(s2)CC(C(=O)Nc2cc(F)cc(F)c2)CC3)CC1 (configuration not stated)	4.5µM*
SMILES	Pf Dd2 growth
CCN(CC)C(=O)CCc1c(C)nn(-c2ccccc2)c1Oc1ccccc1	10µM*
CC(C)c1ccc(C2=CC(c3cccc(Cl)c3)n3ncnc3N2)cc1 (configuration not stated)	16%
Cc1ccc(-c2noc([C@@H]3Cc4nc[nH]c4CN3C(=O)COCC(=O)O)n2)cc1	11%[44.1 µM]
Cc1ccc(-c2cc(C(=O)N3CCC(Cc4nncn4CC4CC4)CC3)c3ccccc3n2)cc1C	2.8µM*
CCNC(=O)N(C1CC1)C1CCOC2(CCN(C(=O)C3(c4ccccc4)CC3)CC2)C1 (configuration not stated)	-21%
CN1C(=O)c2cccn2CC1CNC(=O)Cc1c[nH]c2ccccc12 (configuration not stated)	14%
COC(=O)c1nc2n(n1)C(c1cc(OC)ccc1OC)C=C(c1ccc(Br)cc1)N2 (configuration not stated)	11%
Cc1ccc(CN(C)C(=O)CC(c2ccccc2)c2ccc3c(c2)OCO3)o1 (configuration not stated)	i
O=C(Nc1ccc(Cl)cc1)N1Cc2[nH]cnc2C[C@H]1c1nc(-c2ccc(F)c(Cl)c2)no1	i
Cc1cccc(C(=O)Nc2ccc(-c3nnc4n3CCCC4)cc2)c1	-10%
COc1ccc(C2C=C(c3ccc(Cl)cc3)Nc3nc(NC(=O)CCC(=O)O)nn32)cc1 (configuration not stated)	-5%
COc1ccc(Cn2ccc3nc(C)c(C(=O)Nc4ccc(F)cc4)cc3c2=O)cc1	6%
CCCNC(=O)N1CCCCCCNC(=O)[C@@H]2C[C@@H](c3nc(-c4cccnc4)no3)C[C@@H]21	i
CC(C)(C)OC(=O)N1CCC(c2c(C(=O)Nc3ccc4c(c3)OCCO4)cnn2-c2ccccc2)CC1	7.9µM*
COc1ccc(-c2noc(CN(CC3CCC(=O)N3)C(C)C)n2)c(OC)c1OC (configuration not stated)	-3%
COc1ccc(CNC(=O)C[C@@H]2CCNC[C@@H]2Cc2cc(CN(C)Cc3ccccc3)on2)cc1	i
CCOc1ccc(CN2C(=O)c3ccccc3Sc3ccc(C(=O)NC)cc32)cc1	-14%
O=c1[nH]c(C2CCCN(Cc3ccc(C(F)(F)F)cc3)C2)nn1-c1ccccc1 (configuration not stated)	-20%
COC(=O)C1CCN(CC(O)COc2cccc(CN3CC=C(C)CC3)c2)CC1 (configuration not stated)	-5%
Cc1ccc(-c2nnc(Nc3ccc(Br)cc3)c3ccccc23)cc1S(=O)(=O)N1CCN(C)CC1	5.6µM*
CC(=O)N1CC2(CCCN2Cc2ccccn2)Cc2ccccc21 (configuration not stated)	-16%
O=C1CC(c2ccccc2)N(C(=O)CNS(=O)(=O)c2ccc3c(c2)CCC3)CCCCCCN1 (configuration not stated)	11µM*
COc1ccc(-c2cn3c(n2)sc2cc(C(=O)Nc4c(C)cccc4C)ccc23)cc1	6%
CCOc1ccc(S(=O)(=O)c2c(C(=O)c3ccc(CC)cc3)cnc3ccc(C)cc23)cc1	i
CCOC(=O)c1ccc(NC(=O)C2CCCN(c3ccc(Sc4ccc(C)cc4)nn3)C2)cc1 (configuration not stated)	5.6µM*
SMILES	Pf Dd2 growth
CCC(=O)N1CCc2cc(Br)cc(S(=O)(=O)CCC(=O)Nc3ccc(C)c(F)c3)c21	5µM*
COC(=O)c1ccc(N2C[C@H]3OC(=O)N(CCc4ccc(OC)cc4)[C@H]3C2)nc1	-11%
CCOC(=O)c1c(NC(=O)COc2ccccc2)sc(C(C)=O)c1C	15%
CNC(=O)[C@@H](c1ccccc1F)N1CCC[C@H]1C(=O)NC1CC1	i
O=S(=O)(c1cnc[nH]1)N1CCC(c2nc(CCOCC3CCCC3)no2)C1 (configuration not stated)	i
O=C1NCCCCCCN(C(=O)C2(c3ccccc3)CC2)[C@H]2CCCC[C@@H]12	-4%
COc1cc(OC)nc(N2C[C@H]3OC(=O)N(Cc4ccccc4OC)[C@H]3C2)n1	3.5µM*
C[C@@H](NC(=O)C1CCCCC1)c1c(-c2ccc(F)cc2)noc1C(=O)O	3%[44.1 µM]
CC(C)CN(Cc1cnn(C)c1)C(=O)C1CCN(C(=O)C2CCC2)CC1	-6%
CCN(CC)Cc1cnc2c(C(=O)NC3CCNCC3)cnn2c1	8%
COc1cccc(-n2c(-c3ccccc3F)nc3c(cnn3-c3ccc(C)cc3)c2=O)c1	8.9µM*
